GPR151 activ: activates the human receptor GPR151 | Q8TDV0 | PathHunter beta-arrestin GPR151 cells, luminescence | hit rate 1% among 650,000 | activation, % at 11.2 µM | AID 1508602; in the data active = activation above about 4.9%
MITF primary: blocks human microphthalmia-associated transcription factor; O75030; inhibition, % at 2.6 µM; AlphaScreen MITF homodimerization, bead proximity signal; hit rate 0.91% among 650,000; in the data active = inhibition above about 50%
TEAD-YAP block: TEAD-YAP interaction inhibition. AID 1259422. inhibition, % at 9.12 µM. hit rate 1.4% among 640,000. HEK-TIYL cells, TEAD-Gal4/YAP UAS-luciferase luminescence; in the data active = inhibition above about 32%
FBW7 activator: human FBW7 E3 ligase activation, primary screen | Q969H0 | AlphaScreen FBW7–phospho-cyclin E peptide binding, activator screen | normalized activity (activation), % at 26.1 µM | hit rate 0.13% among 650,000 | AID 1259310; in the data active = normalized activity above about 1.9%;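 also: purified mutant Fbw7 with reduced substrate affinity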
GPR151 conf act: confirmation of human GPR151 activators; 6,700 tested, under 10 active; activation, % at 11.2 µM; GPR151 PathHunter beta-arrestin cells, luminescence, 90 min; % of EA-reagent control over plate median; shares compounds with GPR151 activ;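 active = mean percent activation across replicates above the confirmation screen cutoff of 4.91%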
GPR119 ag: activates human GPR119 in a GPR151 counter-screen. GPR119 PathHunter beta-arrestin cells, luminescence, 90 min; 0 = compound-well median, 100 = enzyme-acceptor control. hit rate 0.3% among 6,700. shares compounds with GPR151 activ. activation, % at 11.2 µM;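 active = mean percent activation in the counterscreen above 29.09%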;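 also: counterscreen on off-target GPR119 to flag nonselective hits from the GPR151 activator screen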
Target sequence (Q8TDV5 whole entry, looked up): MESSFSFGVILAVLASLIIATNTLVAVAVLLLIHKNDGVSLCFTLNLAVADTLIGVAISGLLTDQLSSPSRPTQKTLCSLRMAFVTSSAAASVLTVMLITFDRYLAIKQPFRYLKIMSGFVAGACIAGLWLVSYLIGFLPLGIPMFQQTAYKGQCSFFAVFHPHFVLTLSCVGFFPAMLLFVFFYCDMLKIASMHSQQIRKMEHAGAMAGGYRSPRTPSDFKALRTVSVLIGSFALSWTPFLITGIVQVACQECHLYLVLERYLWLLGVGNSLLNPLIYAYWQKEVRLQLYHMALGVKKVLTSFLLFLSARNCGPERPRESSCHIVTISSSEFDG
Of the large screens only hits and unclear results are named; the others gave an inactive call (follow-up assays come after a bar, where shown). Sampled rows, rich in hits. Any-hit rate of the full collection: about 3.5%.

O=C(c1ccc(-c2cccc(Cl)c2Cl)o1)N1CCOCC1	GPR151 activ 7.3 | GPR151 conf act inactive | GPR119 ag inactive
Cc1ccnc(NC(=O)NC2CC(=O)N(c3ccccc3)C2)c1 (stereo not given)	GPR151 activ 6.1 | GPR151 conf act inactive | GPR119 ag inactive
Cc1ccc(N2CC(NC(=O)NCc3ccco3)CC2=O)cc1C (stereo not given)	GPR151 activ 5.8 | GPR151 conf act inactive | GPR119 ag inactive
Cc1ccc(NC(=O)Cc2cccs2)c(Br)c1	none
COc1ccc(C2(C(=O)Nc3ccc(C)c(Cl)c3)CCOCC2)cc1	none
Cc1ccc(C2(O)CC3CCC(C2)N3c2cc(C)nc(N)n2)cc1 (stereo not given)	none
CN1CCc2c1nc1ccccc1c2NC(=O)C12CC3CC(CC(C3)C1)C2	none
Cc1ccc(C(=O)COC(=O)C(C)N2C(=O)C3C4CCC(C4)C3C2=O)cc1 (stereo not given)	GPR151 activ 5.4 | GPR151 conf act inactive | GPR119 ag inactive
Cc1nnc(SCc2ccc(F)cc2)[nH]c1=O	GPR151 activ 11 | GPR151 conf act inactive | GPR119 ag inactive
NC(=O)c1cc(-c2ccc3c(c2)OCO3)no1	GPR151 activ 5.7 | GPR151 conf act inactive | GPR119 ag inactive
COCCOC(=O)c1c(C)oc2ccc(OCC#N)cc12	GPR151 activ 11.3 | GPR151 conf act inactive | GPR119 ag inactive
CC(C)c1[nH]nc2c1C(C(C)C)C(C#N)=C(N)O2 (stereo not given)	GPR151 activ 8.3 | GPR151 conf act inactive | GPR119 ag inactive
COc1ccc(/C=C/C(=O)c2cccc(OC)c2)cc1	none
COc1ccc(C(=O)/C=C/c2cccc(F)c2)cc1	none
Cc1ccc2cc3c(nc2n1)CCN(CCc1ccc(N(C)C)cc1)C3	none
O=C(COC(=O)C1CCC(=O)N1)Nc1nc2ccccc2s1 (stereo not given)	GPR151 activ 6.0 | GPR151 conf act inactive | GPR119 ag inactive
COc1ccc(N2C(=O)CC(Sc3ccccc3C(=O)O)C2=O)cc1 (stereo not given)	none
C=CCn1c2ccccc2c2nnc(SCC(=O)Nc3ccccn3)nc21	none
N#CCCn1cc(C=O)c(-c2ccc(-c3ccccc3)cc2)n1	GPR151 activ 5.5 | GPR151 conf act inactive | GPR119 ag inactive
Cn1c(=NC(=O)CS(=O)(=O)c2ccccc2)sc2ccccc21	GPR151 activ 5.0 | GPR151 conf act inactive | GPR119 ag inactive
O=C(CCCn1c(=O)[nH]c2ccccc2c1=O)N1CCN(c2ccc(Cl)cc2)CC1	GPR151 activ 5.5 | GPR151 conf act inactive | GPR119 ag inactive
O=C(COc1ccccc1[N+](=O)[O-])NC(=S)Nc1ccccc1N1CCOCC1	none
CCCNC(=O)C1CCN(C(=O)N2CC(C)Oc3ccc(Cl)cc32)CC1 (stereo not given)	GPR151 activ 11 | GPR151 conf act inactive | GPR119 ag inactive
c1ccc(-c2nc(-c3ccncc3)cc(N3CCCCC3)n2)cc1	none
CCCCCNc1nc(-c2ccco2)c2c(c1C#N)CCCC2	none
O=S(=O)(c1cccc(S(=O)(=O)N2CCOCC2)c1)c1ccc(Cl)c(Cl)c1	GPR151 activ 5.5 | GPR151 conf act inactive | GPR119 ag inactive
C=CCOc1c(Cl)cc(/C=c2\sc3n(c2=O)C(c2ccc(OCC)cc2)C(C(=O)OCC)=C(C)N=3)cc1Cl (stereo not given)	none
O=C(COc1ccccc1Cl)Nc1ccc(N2CCN(C(=O)c3ccco3)CC2)cc1	GPR151 activ 9.9 | GPR151 conf act inactive | GPR119 ag inactive
S=C(Nc1ccc(Cl)cc1)N(Cc1cccnc1)Cc1ccco1	none
Cc1cnc(Nc2ccc3ncccc3c2)nc1NCCN(C(C)C)C(C)C	GPR151 activ 5.4 | GPR151 conf act inactive | GPR119 ag inactive
CN(Cc1cccc(Cl)c1Cl)C(=O)CN1C(=O)NC(C)(C)C1=O	none
COc1ccc(-n2cc(-c3cc4ccccc4oc3=O)[nH]c2=S)cc1	none

High-throughput results from PubChem BioAssay.
